# Measurements as given in PubChem BioAssay.
# The source made the active and inactive calls.
# Experiments:
# [1] = small molecules captured by biotinylated probe aFSTL3 – biochemical, small-molecule microarray, fluorescence 635/667, stem cell growth factor project, primary screen (AID 1064); conditions: higher = more signal;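 further: measures binding of the biotinylated anti-FSTL3 antibody to printed compounds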
# [2] = binders from COS7 lysate, DM2A8 probe, primary screen, torsin A project, cell lysate, small-molecule microarray, fluorescence 635/667 (AID 1065); conditions: higher = more signal, COS7 lysate expressing mutant human TOR1A
# [3] = small molecules captured by biotinylated probe aFGF2 – biochemical, small-molecule microarray, fluorescence 635/667, stem cell growth factor project, primary screen (AID 1067); conditions: higher = more signal;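 further: measures binding of biotinylated aFGF2 protein to printed compounds on slides; z-score merges feature fluorescence and signal-to-noise across triplicate slides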
# [4] = small molecules captured by biotinylated probe aFGF10 – biochemical, small-molecule microarray, fluorescence 635/667, stem cell growth factor project, primary screen (AID 1071); conditions: higher = more signal;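 further: score merges 667 nm spot intensity and signal to noise from triplicate slides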
# [5] = biological target: Neurogenic locus notch homolog protein 2 (Homo sapiens) (UniProt Q04721); assay: small molecules binding Notch2 protein – biochemical, small-molecule microarray, 635 nm fluorescence, stem cell growth factors, primary screen (AID 1073); conditions: higher = more signal
# Sequence of Neurogenic locus notch homolog protein 2 (Homo sapiens) (Q04721 whole entry, looked up, canonical isoform): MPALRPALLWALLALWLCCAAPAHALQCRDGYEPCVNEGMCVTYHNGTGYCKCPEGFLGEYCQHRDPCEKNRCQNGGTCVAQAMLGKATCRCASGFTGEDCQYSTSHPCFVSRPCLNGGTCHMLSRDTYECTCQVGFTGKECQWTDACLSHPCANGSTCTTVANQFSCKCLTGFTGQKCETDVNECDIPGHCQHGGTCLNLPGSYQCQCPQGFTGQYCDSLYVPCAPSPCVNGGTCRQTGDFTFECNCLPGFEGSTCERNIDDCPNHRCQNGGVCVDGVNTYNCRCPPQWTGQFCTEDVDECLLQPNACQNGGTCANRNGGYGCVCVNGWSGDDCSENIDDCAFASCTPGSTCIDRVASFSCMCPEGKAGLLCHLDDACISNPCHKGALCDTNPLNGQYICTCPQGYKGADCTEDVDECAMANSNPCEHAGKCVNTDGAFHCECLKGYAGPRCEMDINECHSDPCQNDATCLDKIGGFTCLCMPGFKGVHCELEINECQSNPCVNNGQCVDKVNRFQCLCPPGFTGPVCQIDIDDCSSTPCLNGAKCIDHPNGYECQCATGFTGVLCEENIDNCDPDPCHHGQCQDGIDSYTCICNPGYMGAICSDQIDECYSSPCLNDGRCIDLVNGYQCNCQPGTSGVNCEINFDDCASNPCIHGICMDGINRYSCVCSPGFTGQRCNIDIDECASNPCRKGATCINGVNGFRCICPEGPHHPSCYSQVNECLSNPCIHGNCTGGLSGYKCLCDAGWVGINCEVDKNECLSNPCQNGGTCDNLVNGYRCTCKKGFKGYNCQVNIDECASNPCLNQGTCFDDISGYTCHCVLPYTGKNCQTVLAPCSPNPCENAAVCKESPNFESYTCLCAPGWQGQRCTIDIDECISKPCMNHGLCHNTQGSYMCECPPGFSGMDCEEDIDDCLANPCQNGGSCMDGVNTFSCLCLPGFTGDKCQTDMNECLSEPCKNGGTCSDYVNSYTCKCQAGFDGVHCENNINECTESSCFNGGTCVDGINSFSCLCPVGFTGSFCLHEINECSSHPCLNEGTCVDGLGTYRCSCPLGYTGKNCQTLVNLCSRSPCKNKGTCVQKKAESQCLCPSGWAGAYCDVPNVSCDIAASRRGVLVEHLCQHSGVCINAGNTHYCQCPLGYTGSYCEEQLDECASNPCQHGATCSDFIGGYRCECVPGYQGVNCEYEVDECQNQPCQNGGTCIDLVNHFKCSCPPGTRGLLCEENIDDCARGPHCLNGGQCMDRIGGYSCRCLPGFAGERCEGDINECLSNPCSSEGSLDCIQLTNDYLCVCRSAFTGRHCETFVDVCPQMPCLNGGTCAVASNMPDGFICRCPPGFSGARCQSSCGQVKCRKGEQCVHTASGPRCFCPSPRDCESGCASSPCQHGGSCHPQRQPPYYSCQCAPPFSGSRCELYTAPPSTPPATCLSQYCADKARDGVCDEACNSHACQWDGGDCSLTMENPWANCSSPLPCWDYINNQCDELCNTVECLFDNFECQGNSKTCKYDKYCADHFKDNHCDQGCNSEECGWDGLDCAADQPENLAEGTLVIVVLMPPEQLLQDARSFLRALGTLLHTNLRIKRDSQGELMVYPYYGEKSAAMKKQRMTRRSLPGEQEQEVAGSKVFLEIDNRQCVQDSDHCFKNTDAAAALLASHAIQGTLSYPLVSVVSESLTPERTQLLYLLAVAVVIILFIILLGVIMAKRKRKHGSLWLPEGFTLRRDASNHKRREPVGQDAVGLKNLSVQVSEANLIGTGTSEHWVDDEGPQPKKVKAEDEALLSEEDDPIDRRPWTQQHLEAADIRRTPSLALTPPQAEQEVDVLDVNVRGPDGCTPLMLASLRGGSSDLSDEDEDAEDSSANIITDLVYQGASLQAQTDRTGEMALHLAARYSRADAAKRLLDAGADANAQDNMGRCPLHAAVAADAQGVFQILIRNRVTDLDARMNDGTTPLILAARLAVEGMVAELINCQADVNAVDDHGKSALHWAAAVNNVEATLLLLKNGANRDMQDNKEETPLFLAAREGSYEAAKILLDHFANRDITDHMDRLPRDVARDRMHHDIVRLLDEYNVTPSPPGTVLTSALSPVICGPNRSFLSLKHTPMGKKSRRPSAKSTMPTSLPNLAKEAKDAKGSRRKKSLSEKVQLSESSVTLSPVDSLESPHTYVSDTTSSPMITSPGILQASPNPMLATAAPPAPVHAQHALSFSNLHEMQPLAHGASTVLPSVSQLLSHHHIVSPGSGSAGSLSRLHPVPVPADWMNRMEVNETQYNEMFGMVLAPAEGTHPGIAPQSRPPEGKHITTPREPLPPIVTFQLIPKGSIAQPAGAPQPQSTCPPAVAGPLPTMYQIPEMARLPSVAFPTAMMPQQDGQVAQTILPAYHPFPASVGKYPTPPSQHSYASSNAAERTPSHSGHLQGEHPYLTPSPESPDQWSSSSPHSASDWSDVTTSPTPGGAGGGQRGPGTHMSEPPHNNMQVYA
# [6] = biological target: Pro-neuregulin-1, membrane-bound isoform (Homo sapiens) (UniProt Q02297); assay: small molecules binding neuregulin-1 protein – biochemical, small-molecule microarray, fluorescence 635/667, psychiatric disease protein project, primary screen (AID 1075); conditions: NRG1 binding, 635 nm fluorescence, higher = more signal;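 further: score combines 667 nm spot fluorescence with signal to noise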
# Sequence of Pro-neuregulin-1, membrane-bound isoform (Homo sapiens) (Q02297 whole entry, looked up, the tested form may be a part, canonical isoform): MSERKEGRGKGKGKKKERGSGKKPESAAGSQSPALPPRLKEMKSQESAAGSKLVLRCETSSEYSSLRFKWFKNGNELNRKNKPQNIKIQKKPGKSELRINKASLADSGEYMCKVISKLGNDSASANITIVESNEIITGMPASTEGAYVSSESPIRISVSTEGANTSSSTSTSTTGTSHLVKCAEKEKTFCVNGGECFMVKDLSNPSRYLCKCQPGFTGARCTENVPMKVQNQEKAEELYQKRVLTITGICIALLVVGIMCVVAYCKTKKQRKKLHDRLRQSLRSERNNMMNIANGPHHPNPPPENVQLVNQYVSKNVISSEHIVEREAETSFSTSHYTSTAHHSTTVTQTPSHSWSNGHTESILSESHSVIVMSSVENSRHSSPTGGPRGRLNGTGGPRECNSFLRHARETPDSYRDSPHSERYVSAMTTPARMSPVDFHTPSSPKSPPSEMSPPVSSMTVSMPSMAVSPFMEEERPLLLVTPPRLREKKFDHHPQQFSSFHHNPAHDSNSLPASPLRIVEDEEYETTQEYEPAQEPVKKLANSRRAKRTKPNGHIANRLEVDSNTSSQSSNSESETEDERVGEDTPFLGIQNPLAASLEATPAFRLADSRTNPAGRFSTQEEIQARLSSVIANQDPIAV
# [7] = test system: Neuregulin-1 EGF-like domain; assay: small molecules binding NRG1 EGF domain – biochemical, small-molecule microarray, 635 nm fluorescence, primary screen (AID 1081); conditions: higher = more signal;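 further: binding of the protein to compounds printed on small-molecule microarray slides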
# [8] = FRG1 expression reporter modulators in myotubes – cell-based, C2C12 myotubes, firefly/Renilla luciferase, luminescence, FRG1 inhibition for FSHD, primary screen (AID 1084); conditions: FRG1 promoter luciferase, higher = more signal, called active from +8 up or from −8 down
# [9] = small molecules captured by biotinylated probe aFST – biochemical, small-molecule microarray, fluorescence 635/667, stem cell growth factor project, primary screen (AID 1086); conditions: higher = more signal;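 further: score merges 667 nm fluorescence with signal-to-noise of each printed compound spot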
# [10] = binders of probe aHhip on microarray, primary screen, stem cell growth factor project, biochemical, small-molecule microarray, fluorescence 635/667 (AID 1087); conditions: higher = more signal;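 further: score merges spot fluorescence at 667nm with spot signal to noise ratio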
# [11] = test system: PRMT1 (protein arginine N-methyltransferase 1); assay: small molecules binding arginine methyltransferase PRMT1 – biochemical, small-molecule microarray, 635 nm fluorescence, primary screen (AID 1088); conditions: higher = more signal;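 further: binding of Prmt1 protein to compounds spotted on small-molecule microarray slides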
# [12] = growth effects on S. cerevisiae YJM789 – YJM789 clinical isolate, OD600, 24 h, basal, primary screen (AID 1089); conditions: higher = more signal, called active from +8 up or from −8 down;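 further: growth of clinical yeast isolate S. cerevisiae YJM 789 seeded 1000 cells per well; test concentration not given here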
# [13] = S. pombe growth modifiers, basal conditions – strain 972, OD600, 24 h, no modulator, primary screen (AID 1090);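 further: basal condition with compound alone and no growth modifier present; test concentration not given here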; conditions: S. pombe 972 growth, higher = more signal, called active from +8 up or from −8 down
# [14] = budding yeast growth modifiers under rapamycin – strain BY4716, OD600, 96 h, primary screen (AID 1091); further: test concentration not given here; conditions: S. cerevisiae BY4716 + rapamycin, higher = more signal, called active from +8 up or from −8 down
# [15] = biological target: Torsin-1A-interacting protein 2 (Homo sapiens) (UniProt Q8NFQ8); assay: small molecules binding lysate-expressed LULL1 – cell lysate, human LULL1 lysate, 635/667 nm fluorescence, primary screen (AID 1092); conditions: small-molecule microarray, hLULL1 lysate binding, 635 nm fluorescence; higher = more signal;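 further: probe is lysate of COS7 cells overexpressing human LULL1; score merges per-feature 667 nm fluorescence with signal-to-noise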
# Sequence of Torsin-1A-interacting protein 2 (Homo sapiens) (Q8NFQ8 whole entry, looked up): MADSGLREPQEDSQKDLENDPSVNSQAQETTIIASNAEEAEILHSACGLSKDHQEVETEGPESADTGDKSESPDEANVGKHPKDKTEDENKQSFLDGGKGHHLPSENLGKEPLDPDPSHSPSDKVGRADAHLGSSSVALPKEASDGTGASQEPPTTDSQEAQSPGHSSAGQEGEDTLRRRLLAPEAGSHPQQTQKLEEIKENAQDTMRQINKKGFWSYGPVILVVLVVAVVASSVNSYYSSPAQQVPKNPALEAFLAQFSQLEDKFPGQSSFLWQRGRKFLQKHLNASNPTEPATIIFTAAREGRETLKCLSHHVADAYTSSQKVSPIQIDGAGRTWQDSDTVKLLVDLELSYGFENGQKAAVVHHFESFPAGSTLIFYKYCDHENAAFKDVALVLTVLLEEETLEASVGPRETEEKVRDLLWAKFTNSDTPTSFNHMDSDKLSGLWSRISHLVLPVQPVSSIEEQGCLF
# [16] = optical density change of DRC41 E. coli – strain DRC41, OD650, 24 h, E. coli filamentation project, primary screen (AID 1093);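 further: MC1000 strain lacking acrAB efflux and sulA so SOS filamentation is blocked; test concentration not given here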; conditions: E. coli DRC41 growth, higher = more signal, called active from +8 up or from −8 down
# [17] = probe aLefty2 binding to arrayed compounds – biochemical, biotinylated probe, 635/667 nm fluorescence, primary screen (AID 1094); conditions: small-molecule microarray, higher = more signal;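 further: score merges spot fluorescence near 667 nm with spot signal-to-noise ratio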
# [18] = test system: Noggin (protein binding on small-molecule microarray); assay: small molecules binding Noggin protein – biochemical, 635/667 nm fluorescence, primary screen (AID 1095); conditions: 635 nm fluorescence, higher = more signal;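 further: score merges 667 nm feature fluorescence with signal to noise over triplicate slides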
# [19] = biological target: Neurogenic locus notch homolog protein 3 (Homo sapiens) (UniProt Q9UM47); assay: small molecules binding NOTCH3 protein – biochemical, 635/667 nm fluorescence, primary screen (AID 1096); conditions: small-molecule microarray, 635 nm fluorescence, higher = more signal
# [20] = probe aEGFR binding to arrayed compounds – biochemical, biotinylated probe, 635/667 nm fluorescence, primary screen (AID 1097); conditions: small-molecule microarray, higher = more signal;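 further: probe is a biotinylated anti-EGFR antibody binding compounds printed on slides; score combines fluorescence near 667 nm and signal to noise of each spot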
SMILES,composite z-score [1],composite z-score [2],composite z-score [3],composite z-score [4],composite z-score [5],composite z-score [6],composite z-score [7],z-score [8],composite z-score [9],composite z-score [10],composite z-score [11],z-score [12],z-score [13],z-score [14],composite z-score [15],z-score [16],composite z-score [17],composite z-score [18],composite z-score [19],composite z-score [20]
COCCCNC(=O)[C@@]1(Sc2ccc(C)cc2)CC(=O)N(C2CCCCC2)[C@@H]1c1ccc(CO)cc1I,-0.364,0.657,0.0442,0.655,1.02,1.56,1.26,-3.63 (inactive),0.505,0.176,1.54,-1.9 (inactive),-0.128 (inactive),0.0267 (inactive),2.81,0.331 (inactive),-0.0333,0.451,1.04,0.0944
C=CCC(OC(C)=O)[C@@H]1[C@@H](N(Cc2ccc(-c3cccc(C(F)(F)F)c3)o2)C(=O)c2cccc3ccccc23)c2cc(OCCCO)ccc2N1C(=O)c1ccc2ccccc2n1 (stereo not given in full),0.672,0.584,-0.0242,0.232,-0.381,0.0262,-0.393,-0.147 (inactive),-0.111,0.185,0.24,0.75 (inactive),0.835 (inactive),0.356 (inactive),-0.039,-0.746 (inactive),-0.0209,-0.029,-0.684,-0.132
[N-]=[N+]=NCc1ccccc1C[C@@]1(C(=O)O)N=C(c2ccc(OCCCO)cc2)O[C@@H]1c1ccccc1CN=[N+]=[N-],0.0419,1.34,-0.01,0.556,1.17,1.1,1.22,2.88 (inactive),0.663,-0.173,1.28,-1.5 (inactive),-3.13 (inactive),-1.55 (inactive),1.59,0.345 (inactive),0.0829,0.34,0.679,0.0264
C#CCN=C(N)N,-0.504,0.147,-0.127,0.209,0.389,0.748,1.01,0.007 (inactive),0.224,-0.226,0.21,-0.303 (inactive),-0.349 (inactive),-0.247 (inactive),0.737,-0.291 (inactive),-0.18,0.759,0.562,0.0768
[N-]=[N+]=NCc1ccccc1C[C@]1(C(=O)N2CCOCC2)N=C(c2ccc(OCCCO)cc2)O[C@H]1c1ccccc1CN=[N+]=[N-],0.998,2.14,0.285,0.88,1.42,2.09,1.26,-2.03 (inactive),1.5,0.0623,1.56,1.66 (inactive),0.284 (inactive),16.6 (active),3.61,0.27 (inactive),0.747,0.809,0.616,0.732
C#CCN(C/C=C/c1ccccc1)[C@H](CO[Si](C)(C)C(C)(C)C)c1ccccc1,-0.0528,-0.0566,-0.0815,-0.284,-1.14,-0.267,-0.497,-1.27 (inactive),-0.363,-0.0994,0.21,0.253 (inactive),-0.121 (inactive),0.0066 (inactive),0.433,-0.347 (inactive),-0.264,-0.0154,-0.091,-0.21
CC=CC(O)C1C=CC2C(=O)N(C)C(=O)C2N1NC(=O)OC(C)(C)C (stereo not given),-0.0303,0.371,-0.072,0.488,1.16,0.746,1.09,0.282 (inactive),0.449,0.108,0.534,-0.219 (inactive),0.64 (inactive),0.0896 (inactive),0.522,-1.13 (inactive),-0.286,0.251,0.775,-0.0244
CN(C)CCCC[C@@H]1NC(=O)[C@@H]2C[C@H](C(=O)NCc3ccc(F)cc3)[C@H](c3ccc(O)cc3)N2C1=O,0.274,0.295,-0.103,0.203,-0.446,0.625,1.49,0.254 (inactive),-0.512,-0.191,1.34,0.582 (inactive),-1.4 (inactive),0.0709 (inactive),2.72,-0.585 (inactive),0.164,1.9,0.968,0.364
C=CCC(OC(C)=O)[C@@H]1[C@@H](N(Cc2ccc(-c3cccc(C(F)(F)F)c3)o2)C(=O)c2cccc3ccccc23)c2cc(OCCCO)ccc2N1C(=O)c1ccc2ccccc2c1 (stereo not given in full),0.125,-0.132,-0.0909,0.224,-0.365,0.62,-0.332,0.141 (inactive),-0.0637,-0.15,-0.429,0.611 (inactive),0.609 (inactive),-0.549 (inactive),-0.255,0.0268 (inactive),-0.0728,0.307,-0.1,-0.122
COCCOC(=O)N1C(=O)[C@@]2(c3cc(C#CCC(C(=O)OC)C(=O)OC)ccc31)[C@H](C(N)=O)[C@H]1C(=O)O[C@H](c3ccccc3)[C@H](c3ccccc3)N1[C@@H]2c1ccc(OCCO)cc1,-0.231,0.787,0.0001,0.906,1.34,1.19,1.23,0.789 (inactive),0.111,-0.249,1.53,2.23 (inactive),2.01 (inactive),6.44 (inactive),2.77,-0.55 (inactive),0.0139,0.813,1.08,-0.0245
CC(C)C(=C=CC[C@@H](O)c1ccccc1OCCO)C[C@@H](O)c1cc(Cl)cc(Cl)c1O,-0.667,1.84,-0.076,0.961,1.16,1.48,1.19,-1.95 (inactive),0.704,-0.0296,1.54,-0.0964 (inactive),-1.46 (inactive),-0.443 (inactive),2.7,-0.101 (inactive),-0.108,1.67,1.09,0.0182
Cc1ccc(F)cc1S(=O)(=O)N[C@@H]1CCN(Cc2ccc3c(c2)OCO3)C1,-0.125,0.267,-0.135,-0.0066,-0.898,-0.474,-0.276,-4.06 (inactive),-0.264,-0.0994,-0.5,0.158 (inactive),-2.41 (inactive),1.23 (inactive),-0.539,-1.4 (inactive),-0.148,0.171,-0.307,-0.226
NC(=O)NCC#Cc1ccc2c(c1)[C@]1(C(=O)N2)[C@H](C(=O)Nc2nc3ccccc3s2)[C@H]2C(=O)O[C@H](c3ccccc3)[C@H](c3ccccc3)N2[C@@H]1c1ccc(OCCO)cc1,0.155,-0.164,0.0526,0.331,0.614,-0.029,-0.895,2.13 (inactive),0.99,-0.347,-0.006,1.83 (inactive),1.87 (inactive),2.18 (inactive),0.963,0.976 (inactive),-0.0616,0.479,0.353,-0.138
CC(C)C[C@@H]1NC(=O)[C@H]2C[C@@H](C(=O)NCCCCCCNC(=O)CS)[C@@H](c3ccc(O)cc3)N2C1=O,-0.254,1.62,-0.0297,0.437,0.766,1.22,1.34,1.61 (inactive),0.665,-0.0296,1.54,0.107 (inactive),0.673 (inactive),0.185 (inactive),2.91,0.205 (inactive),-0.101,1.14,0.589,-0.0594
CCC[C@@H]1[C@@H](Sc2ccccc2)[C@@H](C(=O)O)[C@H](c2ccc(C)cc2)N1S(=O)(=O)c1ccc(C)cc1,-0.259,0.175,0.0213,0.894,1.67,1.15,1.34,-4.1 (inactive),1.11,-0.0618,1.56,-0.994 (inactive),0.674 (inactive),-0.698 (inactive),3.45,-0.131 (inactive),0.114,1.05,1.04,0.129
O=C1OCCC=C[C@H]2OC34C=CCN(c5ccc(Cl)cc5)C(=O)[C@H]3N(CCO)C(=O)[C@@H]4C12 (stereo not given in full),0.0828,1.85,-0.166,-0.434,-0.568,-0.666,-0.501,-0.0731 (inactive),-0.564,-0.0618,-0.502,-0.237 (inactive),-0.335 (inactive),-0.253 (inactive),-0.241,0.474 (inactive),-0.121,-0.545,-0.0792,-0.194
COc1ccc([Si](C)(C)[C@@H]2[C@@H](CC(=O)N(CCO)Cc3ccccc3)O[C@]3(C(=O)N(Cc4ccc(N5CCC5=O)cc4)c4ccccc43)[C@H]2C)cc1,-0.0664,0.461,-0.0226,0.0667,0.0102,0.695,0.677,-0.192 (inactive),2.26,-0.0267,-0.0625,0.127 (inactive),-0.246 (inactive),1.87 (inactive),0.628,1.31 (inactive),0.536,0.343,-0.0568,-0.199
CCOC(=O)C[C@H]1[C@H](OC(=O)c2ccc(-c3ccccc3)cc2)[C@@H](NC(=O)CC(C)C)c2cc(OCCCO)ccc2N1C(=O)Cc1ccc(OC)cc1,0.0706,0.445,-0.0131,0.135,0.119,0.828,-0.023,-0.33 (inactive),0.367,0.77,0.403,-1.15 (inactive),-0.218 (inactive),0.143 (inactive),0.734,-1.1 (inactive),0.19,-0.316,-0.117,-0.0084
CC(=O)NCCCC[C@@H]1NC(=O)[C@H]2C[C@@H](C(=O)NCCCCCC[N+](C)(C)C)[C@@H](c3ccc(O)cc3)N2C1=O,-0.383,0.808,-0.144,-0.351,-0.181,1.35,1.41,5.36 (inactive),-0.18,-0.199,1.55,-0.509 (inactive),0.555 (inactive),-0.489 (inactive),3.04,0.478 (inactive),-0.0206,1.46,0.702,-0.125
